# In PubChem BioAssay (NCATS):
# Several values for one entry are separate records, joined by “and”; a condition that tells them apart may be missing. Equal values may be shown once. Results filed as inconclusive are left out. Where a call stands in place of a potency, no number is given. Values without a mark were called inactive. Activity calls are given as the source filed them. Calls follow the shape of the dose curve; as a rule, active = well fitted curve in the direction sought with a large enough effect; inconclusive = small, poorly fitted or top-dose-only effect, or another doubt; inactive = no such curve, though single readings can be large; an effect the other way counts as inactive or inconclusive. Where a SMILES comes first, the peptide text is derived from it. The star is where a group is joined. AFC = O=c1cc(C(F)(F)F)c2ccc(N*)cc2o1
# What was measured:
# [1] = P-glycoprotein substrates identified in KB-3-1 adenocarcinoma cell line, qHTS therapeutic library screen (AID 1346986); conditions: KB-3-1 parental cells viability, CellTiter-Glo, 72 h; series mostly up to 44.5 µM; also: nearly all actives have a fitted effect of over 60% in size;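 also: potency is for cytotoxicity meaning loss of cell viability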
# In short: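 KB-3-1 parental and colchicine-selected P-gp-overexpressing KB-8-5-11 cells (colchicine omitted during assay), 500 cells/well, dosed in dose-response for 72 h at 37 °C; CellTiter-Glo luminescence. Cytotoxic: curve class -1.1 to -2.4, max response >50%, AC50 < 10 uM.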
# [2] = P-glycoprotein substrates identified in KB-8-5-11 adenocarcinoma cell line, qHTS therapeutic library screen (AID 1346987); conditions: KB-8-5-11 (P-gp overexpressing) viability, CellTiter-Glo, 72 h; series mostly up to 44.5 µM; also: nearly all actives have a fitted effect of over 65% in size
# In short: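 KB-8-5-11, a colchicine-selected P-gp-overexpressing KB-3-1 subline, was grown without colchicine for the assay. Cells were seeded at 500 cells/well, dosed in concentration-response and incubated 72 h at 37 degree C, 5% CO2. Viability was read by CellTiter-Glo luminescence.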
# Potency is read from the fitted curve at half-maximal effect.
structure (smiles),measurement,setting,value
C=CC(C)(C)c1[nH]c2cc3c(cc2c1CC1NC(=O)C2=CCCN2C1=O)C=CC(C)(C)O3 (stereo not drawn),Potency,[1],inactive
same,Potency,[2],inactive
CC1=C(C)C(=O)OC(C(C)C2CCC3C4C5OC5C5(O)CC(OC6OC(CO)C(OC7OC(C)C(O)C(O)C7O)C(O)C6O)CC(O)C5(C)C4CCC23C)C1 (stereo not drawn),Potency,[1],inactive
same,Potency,[2],inactive
COc1cc2c3c(cc4ccccc4c3c1O)NC2=O,Potency,[1],inactive
same,Potency,[2],inactive
C[C@H](NC(c1cccc(C[P+](=O)O)c1)[C@H](C)O)c1ccc(Cl)c(Cl)c1 (stereo partly drawn),Potency,[1],inactive
same,Potency,[2],inactive
C[C@@H]1O[C@@H](O[C@H]2[C@H](O[C@H]3[C@H](O)[C@@H](C(=O)O)O[C@@H](O[C@H]4CC[C@@]5(C)C(CC[C@]6(C)C5CC[C@]57OC[C@@]8(CCC(C)(C)CC85)[C@H](O)C[C@]76C)C4(C)C)[C@@H]3O[C@@H]3O[C@H](CO)[C@@H](O[C@@H]4OC[C@@H](O)[C@H](O)[C@H]4O)[C@H](O)[C@H]3O)O[C@H](CO)[C@H](O)[C@@H]2O)[C@H](O)[C@H](O)[C@H]1O (stereo partly drawn),outcome,[1],inactive [at 9.29 µM]
same,"activity change, negative = cytotoxicity",[2],2.43% [at 9.29 µM]
C/C(=C\CCC(C)CCO)C(=O)O[C@@H]1[C@@H](O)[C@H](OC2OC=C(C(=O)O)C3CCC(C)(O)C23)O[C@H](CO)[C@H]1O (stereo partly drawn),Potency,[1],inactive
same,Potency,[2],inactive
COC(=O)C1=CO[C@@H](O[C@@H]2O[C@H](CO[C@@H]3O[C@H](COC(=O)/C=C/c4cc(OC)c(O)c(OC)c4)[C@@H](O)[C@H](O)[C@H]3O)[C@@H](O)[C@H](O)[C@H]2O)[C@@H]2C(CO)=CC[C@H]12,Potency,[1],inactive
same,Potency,[2],inactive
OC[C@H]1O[C@@H](Oc2ccccc2)[C@H](O)[C@@H](O)[C@@H]1O,Potency,[1],inactive
same,Potency,[2],inactive
C=C1[C@@H]2CC[C@@H]3[C@@](CCC4C(C(=O)O)(C(=O)O)C[C@@H](O[C@@H]5O[C@H](CO)[C@@H](O)[C@H](O)[C@H]5OC(=O)CC(C)C)C[C@]43C)(C2)[C@H]1O (stereo partly drawn),Potency,[1],inactive
same,Potency,[2],inactive
CCC(Nc1ncnc2nc[nH]c12)c1nc2cccc(F)c2c(=O)n1-c1ccccc1 (stereo not drawn),Potency,[1],inactive
same,Potency,[2],inactive
Cc1cc(Cl)ccc1COc1ccnn1-c1cc(C(=O)O)ccn1,Potency,[1],inactive
same,Potency,[2],inactive
COc1cc(C(=O)O)ccc1OC1OC(CO)C(O)C(O)C1O (stereo not drawn),Potency,[1],inactive
same,Potency,[2],inactive
O=c1[nH]ccc2cc(OC3CCNCC3)ccc12,Potency,[1],inactive
same,Potency,[2],inactive
C=CC(C)(CC/C=C(\C)C(=O)OC)OC1OC(COC(=O)CC(C)(O)CC(=O)O)C(OC2OC(CO)C(O)C(O)C2O)C(O)C1O (stereo not drawn),Potency,[1],inactive
same,Potency,[2],inactive
CC(CO)C1CCC2(C)CC3C(CO)CC(O)C3C(C)(O)C/C=C/12 (stereo not drawn),Potency,[1],inactive
same,Potency,[2],inactive
CC(=O)N[C@H]1[C@H](O[C@H]2CC[C@@]3(C)C(CC[C@]4(C)C3CC=C3[C@@H]5CC(C)(C)CC[C@]5(C(=O)OC5OCC(O)C(O)C5O)CC[C@]34C)C2(C)C)O[C@H](COC2OC(C)C(O)C(OC3OC(C)C(O)C(O)C3O)C2O)[C@@H](O)[C@@H]1O (stereo partly drawn),outcome,[1],inactive [at 9.29 µM]
same,"activity change, negative = cytotoxicity",[2],4.96% [at 9.29 µM]
CC(=O)N[C@@H](CCCCN)C(=O)N(C)[C@@H](CC(C)C)C(=O)N[C@H](C(=O)N(C)[C@@H](Cc1ccccc1)C(=O)N[C@H](Cc1ccccc1)C(N)=O)C(C)C,outcome,[1],inactive [at 5.11 µM]
same,outcome,[2],inactive [at 5.11 µM]
CC(=O)O[C@@H]1[C@@H](CO)O[C@@](CO)(O[C@H]2O[C@H](COC(=O)/C=C/c3ccccc3)[C@@H](O)[C@H](O)[C@H]2O)[C@H]1O,Potency,[1],inactive
same,Potency,[2],inactive
C[C@@H]1O[C@@H](O[C@H]2[C@@H]3C=CO[C@@H](O[C@@H]4O[C@H](CO)[C@@H](O)[C@H](O)[C@H]4O)[C@@H]3[C@@]3(CO)O[C@@H]23)[C@H](OC(=O)/C=C/c2ccccc2)[C@H](O)[C@H]1O,Potency,[1],inactive
same,Potency,[2],inactive
O=C(/C=C/c1ccccc1)OC[C@]12O[C@H]1[C@@H](O)[C@@H]1C=CO[C@@H](O[C@@H]3O[C@H](CO)[C@@H](O)[C@H](O)[C@H]3O)[C@@H]12,Potency,[1],inactive
same,Potency,[2],inactive
CC1C(=O)OCC2=CCN3CCC(OC(=O)C(C)(O)C1(C)O)C23 (stereo not drawn),Potency,[1],inactive
same,Potency,[2],inactive
CC(=O)CC1CCC(C(C)C(=O)OCC(O)CO)O1 (stereo not drawn),Potency,[1],inactive
same,Potency,[2],inactive
O=C(O)/C=C/c1ccc(O)c(O[C@@H]2O[C@H](CO)[C@@H](O)[C@H](O)[C@H]2O)c1,Potency,[1],inactive
same,Potency,[2],inactive
O=C1NC(Cc2c[nH]c3ccccc23)C(=O)NC1Cc1cnc[nH]1 (stereo not drawn),Potency,[1],inactive
same,Potency,[2],inactive
CC(=O)OC1C[C@@]2(C)[C@@H](CC[C@@H](C)[C@]23Cc2c(O)cc4c(c2O3)CNC4=O)C(C)(C)[C@@H]1O (stereo partly drawn),Potency,[1],inactive
same,Potency,[2],inactive
C=C[C@@]12COC(=O)C(=C)C1[C@@H](O)[C@H](C(=C)C(=O)OC)[C@@H](OC(=O)C(=C)CO)C2 (stereo partly drawn),Potency,[1],inactive
same,Potency,[2],inactive
C=C[C@@H]1[C@H](O[C@@H]2O[C@H](CO)[C@@H](O)[C@H](O)[C@H]2O)OC=C(C(=O)O)[C@H]1CCOC(=O)/C=C/c1ccc(O)c(O)c1,Potency,[1],inactive
same,Potency,[2],inactive
CC1(C)C[C@H](O)C[C@@]2(C)OC(=O)C=C12,Potency,[1],inactive
same,Potency,[2],inactive
C=C(C(=O)O)C1CCC2(C)CCCC(C)(O)C2C1 (stereo not drawn),Potency,[1],inactive
same,Potency,[2],inactive
Nc1ccc(/C=C/C(=O)NCc2cc3cc(-c4ccc(C(=O)N5CCC(F)(F)CC5)cc4)cc(-c4ccc(F)cc4)c3o2)cn1,Potency,[1],0.517 µM (active)
same,Potency,[2],5.17 µM (active) and 5.8 µM (active)
Cn1c2ccc(F)cc2c2c(C(=O)N3CCCC3)cn(-c3ccccc3)c(=O)c21,Potency,[1],inactive
same,Potency,[2],inactive
CC(=O)N[C@@H](Cc1c[nH]c2ccccc12)C(=O)N[C@@H](CCC(=O)O)C(=O)N[C@@H](Cc1cnc[nH]1)C(=O)N[C@@H](CC(=O)O)C(=O)Nc1ccc2c(C(F)(F)F)cc(=O)oc2c1 (Ac-WEHD-{AFC}),Potency,[1],inactive
same,Potency,[2],inactive
CC(C)=CCC(O)/C(C)=C/CO[C@@H]1O[C@H](CO)[C@@H](O)[C@H](O)[C@H]1O (stereo partly drawn),Potency,[1],inactive
same,Potency,[2],inactive
N#Cc1c(Oc2ccc(F)c(NC(=O)Cc3cccc(C(F)(F)F)c3)c2)ccc2nc(NC(=O)C3CC3)sc12,Potency,[1],6.51 µM (active)
same,Potency,[2],7.31 µM (active)
CO[C@H]1O[C@@H]2O[C@]3(C)CC[C@H]4[C@H](C)CC[C@@H]([C@H]1C)[C@@]24OO3,Potency,[1],inactive
same,Potency,[2],inactive
C=C1C[C@]23C[C@H]1CC[C@H]2[C@@]1(C)CCC[C@@]2(C)C(=O)O[C@@H]([C@@H]3O)[C@@H]12,Potency,[1],inactive
same,Potency,[2],inactive
CC1(C)C=CN2C(=O)C3=CCCN3C(=O)[C@@H]2C[C@@]12Nc1ccccc1C2=O,Potency,[1],inactive
same,Potency,[2],inactive
C[C@@H]1O[C@@H](O[C@@H]2CO[C@@H](O[C@H]3CC[C@@]4(C)C(CC[C@]5(C)C4CC=C4[C@@H]6CC(C)(C)CC[C@]6(C(=O)O[C@@H]6O[C@H](CO)[C@@H](O)[C@H](O)[C@H]6O)CC[C@]45C)[C@]3(C)CO)[C@H](O)[C@H]2O[C@@H]2O[C@H](CO)[C@@H](O)[C@H](O)[C@H]2O)[C@H](O)[C@H](O)[C@H]1O (stereo partly drawn),outcome,[1],inactive [at 9.29 µM]
same,"activity change, negative = cytotoxicity",[2],4.08% [at 9.29 µM]
CC1(C)CC[C@]2(C(=O)O[C@@H]3O[C@H](CO)[C@@H](O)[C@H](O)[C@H]3O)CC[C@]3(C)C(=CCC4[C@@]5(C)C[C@@H](O)[C@H](O)[C@@](C)(CO)C5CC[C@]43C)C2[C@@H]1O (stereo partly drawn),Potency,[1],inactive
same,Potency,[2],inactive
